Source: PubChem BioAssay (NCI)
The panel holds about 83,000 compounds, 20% with a hit somewhere; the sample as a whole holds those more often.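 96-well plates, one dose, 48 hours. Percent growth reported; active if below 10.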 The source made the active and inactive calls.

What was measured:
Assay in all cases: NCI-60 one-dose screen, 48 h (100 = growth as untreated, 0 = no growth, -100 = all killed)
Settings in all cases: 10 µM unless noted
HCT-15 colon = system: HCT-15 colon
HT29 colon = system: HT29 colon
SNB-75 CNS = system: SNB-75 CNS
SNB-19 CNS = system: SNB-19 CNS
U251 CNS = system: U251 CNS
PC-3 prostate = system: PC-3 prostate
SK-MEL-5 melanoma = system: SK-MEL-5 melanoma
UACC-62 melanoma = system: UACC-62 melanoma
LOX IMVI melanoma = system: LOX IMVI melanoma
SK-MEL-28 melanoma = system: SK-MEL-28 melanoma

Measured: growth

Cc1ccccc1/C=C1\CN(C(=O)OC(C)(C)C)C/C(=C\c2ccccc2C)C1=O
inactive: SNB-75 CNS 53.4% | SNB-19 CNS 39.1% | PC-3 prostate 21.9% | SK-MEL-5 melanoma 83% | UACC-62 melanoma 28.7% | SK-MEL-28 melanoma 55.5%
active: HCT-15 colon 1.66% | HT29 colon -26.4% | U251 CNS 0.0873% | LOX IMVI melanoma -62.4%

O=C(CSc1nc2ccc([N+](=O)[O-])cc2[nH]1)Nc1ccc(F)cc1
inactive: HCT-15 colon 64.9% | HT29 colon 71.6% | SNB-75 CNS 51.1% | SNB-19 CNS 69.2% | U251 CNS 45.7% | PC-3 prostate 54.9% | SK-MEL-5 melanoma 32.5% | UACC-62 melanoma 25.1% | LOX IMVI melanoma 64.8% | SK-MEL-28 melanoma 61.8%

CCC(C)N(c1ccc(Cl)cc1)c1nc(-c2ccc(Br)cc2)cs1 (stereo not given)
inactive: HCT-15 colon 97.7% | HT29 colon 106% | SNB-75 CNS 102% | SNB-19 CNS 105% | U251 CNS 98% | PC-3 prostate 99.9% | SK-MEL-5 melanoma 104% | UACC-62 melanoma 87.2% | LOX IMVI melanoma 93.3% | SK-MEL-28 melanoma 111%

CN(Cc1ccc(C(F)(F)F)cc1)CC(O)C(=O)Nc1ccc(Cl)cc1 (stereo not given)
inactive: SNB-75 CNS 24.6% | SNB-19 CNS 31.4% | PC-3 prostate 22% | UACC-62 melanoma 29.7% | SK-MEL-28 melanoma 85.8%
active: HCT-15 colon -15.4% | HT29 colon 1.26% | U251 CNS -82.3% | SK-MEL-5 melanoma 8.39% | LOX IMVI melanoma -85.4%

Fc1cc(F)cc(C(c2c[nH]c3ccccc23)c2c[nH]c3ccccc23)c1
inactive: HCT-15 colon 79.5% | HT29 colon 99.1% | SNB-75 CNS 106% | SNB-19 CNS 104% | U251 CNS 101% | PC-3 prostate 67.1% | SK-MEL-5 melanoma 88.2% | UACC-62 melanoma 84.9% | LOX IMVI melanoma 83.5% | SK-MEL-28 melanoma 101%

CCNc1nc(-c2ccc(Cl)c(OC)c2)c(-c2ccnc(NCCCNS(=O)(=O)c3ccc(Cl)cc3)n2)s1
inactive: HCT-15 colon 61.6% | HT29 colon 19.1% | SNB-75 CNS 77.6% | SNB-19 CNS 81.8% | U251 CNS 51.9% | PC-3 prostate 29.4% | SK-MEL-5 melanoma 48.2% | UACC-62 melanoma 29.7% | LOX IMVI melanoma 56.3% | SK-MEL-28 melanoma 38.9%

COc1cc(NC(C)CCCNC(C)C)c2ncccc2c1OC (stereo not given)
inactive: HCT-15 colon 99.3% | HT29 colon 120% | SNB-75 CNS 87.6% | SNB-19 CNS 93% | U251 CNS 92% | PC-3 prostate 90.8% | SK-MEL-5 melanoma 97.9% | UACC-62 melanoma 85% | LOX IMVI melanoma 83.5% | SK-MEL-28 melanoma 108%

COc1cc(OC)c2sc(-c3ccc(-n4cncc4-c4ccc(OC)c(OC)c4)cc3)nc2c1
inactive: HCT-15 colon 17.8% | HT29 colon 35.1% | SNB-75 CNS 87.1% | SNB-19 CNS 67.1% | U251 CNS 46% | PC-3 prostate 27.6% | SK-MEL-5 melanoma 22.5% | UACC-62 melanoma 53.4% | LOX IMVI melanoma 59.1% | SK-MEL-28 melanoma 71.8%

COc1cc(CNC(=O)CCCC/C=C/C(C)C)ccc1OCc1nnc(Nc2ccc([N+](=O)[O-])cc2)o1
inactive: HCT-15 colon 81.2% | HT29 colon 71.7% | SNB-75 CNS 48.7% | SNB-19 CNS 54% | U251 CNS 48.6% | PC-3 prostate 37.6% | SK-MEL-5 melanoma 46.3% | UACC-62 melanoma 39.6% | LOX IMVI melanoma 55.2% | SK-MEL-28 melanoma 74.3%

CC1(c2ccccc2O)NN=C(/N=C/c2cccc([N+](=O)[O-])c2)N1C(Cc1c[nH]c2ccccc12)C(=O)O (stereo not given)
inactive: HCT-15 colon 98.7% | HT29 colon 102% | SNB-75 CNS 92.3% | SNB-19 CNS 96.9% | U251 CNS 96.1% | PC-3 prostate 76.9% | SK-MEL-5 melanoma 93% | UACC-62 melanoma 77.6% | LOX IMVI melanoma 90.5% | SK-MEL-28 melanoma 106%

CCNc1cc(-c2cccc(OC(F)(F)F)c2)nc2ccc(N3CCCC3)cc12
inactive: SNB-75 CNS 82.3% | SNB-19 CNS 27% | PC-3 prostate 15.1% | UACC-62 melanoma 50.7% | LOX IMVI melanoma 11.3% | SK-MEL-28 melanoma 30.6%
active: HCT-15 colon 4.85% | HT29 colon 4.79% | U251 CNS -68.3% | SK-MEL-5 melanoma -64.3%

NC(=O)CCC(C(=O)O)N1C(=O)c2ccc(O)cc2C1=O (stereo not given)
inactive: HCT-15 colon 101% | HT29 colon 119% | SNB-75 CNS 128% | SNB-19 CNS 110% | U251 CNS 100% | PC-3 prostate 98.6% | SK-MEL-5 melanoma 107% | UACC-62 melanoma 111% | LOX IMVI melanoma 97.2% | SK-MEL-28 melanoma 124%

C=C(C)[C@@H]1CC[C@]2(C(=O)N3CCN(C)CC3)CC[C@]3(C)[C@H](CC[C@@H]4[C@@]5(C)CC(=C/c6ccncc6)/C(=N/O)C(C)(C)[C@@H]5CC[C@]43C)[C@@H]12
inactive: HCT-15 colon 65.5% | HT29 colon 41.1% | SNB-75 CNS 66.1% | SNB-19 CNS 79.7% | U251 CNS 70.2% | PC-3 prostate 44.8% | SK-MEL-5 melanoma 59.9% | UACC-62 melanoma 78.5% | LOX IMVI melanoma 86% | SK-MEL-28 melanoma 96.4%

O=C(CCc1nnc(Cn2cnc3nc[nH]c3c2=O)o1)c1nc2ncccc2[nH]1
inactive: HCT-15 colon 104% | HT29 colon 92% | SNB-75 CNS 92.5% | SNB-19 CNS 94.6% | U251 CNS 101% | PC-3 prostate 105% | SK-MEL-5 melanoma 104% | UACC-62 melanoma 94.3% | LOX IMVI melanoma 88.1% | SK-MEL-28 melanoma 111%

CCn1c(SCC(=O)c2ccc(Br)cc2)nnc1-c1ccncc1
inactive: HCT-15 colon 106% | HT29 colon 107% | SNB-75 CNS 81.7% | SNB-19 CNS 99.2% | U251 CNS 99.6% | PC-3 prostate 102% | SK-MEL-5 melanoma 98.9% | UACC-62 melanoma 96.8% | LOX IMVI melanoma 101% | SK-MEL-28 melanoma 109%

CC1(C)CC2=C3C=C[C@@H]4[C@@]5(C)CCC(=O)C(C)(C)[C@@H]5CC[C@@]4(C)[C@]3(C)CC[C@@]2(C(=O)O)CC1=O
inactive: HCT-15 colon 57.2% | HT29 colon 50.4% | SNB-75 CNS 10% | SNB-19 CNS 96.5% | U251 CNS 61.2% | PC-3 prostate 74.3% | SK-MEL-5 melanoma 55.2% | UACC-62 melanoma 64% | LOX IMVI melanoma 87.2% | SK-MEL-28 melanoma 46.5%

CSc1nnc(-c2cnn3c2NC(c2ccccc2)C3)n1-c1ccc(C(F)(F)F)cc1 (stereo not given)
inactive: HCT-15 colon 35.1% | HT29 colon 28.4% | SNB-75 CNS 66.7% | SNB-19 CNS 66.9% | U251 CNS 58% | PC-3 prostate 46.3% | SK-MEL-5 melanoma 31.3% | UACC-62 melanoma 40.3% | LOX IMVI melanoma 61.3% | SK-MEL-28 melanoma 71.7%

COC(=O)[C@]1(C)CCC[C@]2(C)[C@H]3C[C@H]4C(C(C)C)=C[C@]3(CC[C@H]21)[C@H]1[C@@H]4[C@@H](OCCC#N)CC[C@@H]1OCCC#N
active: HT29 colon 6.91% | PC-3 prostate 2.36%
inactive: HCT-15 colon 29.9% | SNB-75 CNS 75.6% | SNB-19 CNS 52.3% | U251 CNS 33.3% | SK-MEL-5 melanoma 26.2% | UACC-62 melanoma 39.5% | LOX IMVI melanoma 59.7% | SK-MEL-28 melanoma 61.9%

O=C(O)/C(=C\c1ccc(Cl)cc1)c1ccc(Cl)cc1
inactive: HCT-15 colon 86.9% | HT29 colon 93.6% | SNB-75 CNS 74.2% | SNB-19 CNS 103% | U251 CNS 91.9% | PC-3 prostate 89.8% | SK-MEL-5 melanoma 96.4% | UACC-62 melanoma 94.3% | LOX IMVI melanoma 95.2% | SK-MEL-28 melanoma 95.9%

N#Cc1cccc(F)c1
inactive: HCT-15 colon 97.8% | HT29 colon 104% | SNB-75 CNS 127% | SNB-19 CNS 94.4% | U251 CNS 110% | PC-3 prostate 102% | SK-MEL-5 melanoma 107% | UACC-62 melanoma 102% | LOX IMVI melanoma 107% | SK-MEL-28 melanoma 117%

Fc1cc2c(cc1Cl)N(c1ncnc3ccc(-c4cnc5[nH]ncc5c4)cc13)CC2
inactive: HCT-15 colon 58.8% | HT29 colon 56.3% | SNB-75 CNS 19.7% | SNB-19 CNS 69.4% | U251 CNS 76.6% | PC-3 prostate 53.9% | SK-MEL-5 melanoma 85.2% | UACC-62 melanoma 58.1% | LOX IMVI melanoma 47.2% | SK-MEL-28 melanoma 83.4%

N#CC1=C(N)Oc2c(sc3c(Br)cccc23)C1c1ccc(F)cc1 (stereo not given)
inactive: HCT-15 colon 10.3% | SNB-75 CNS 34.3% | SNB-19 CNS 47.8% | U251 CNS 21.4% | PC-3 prostate 23.6% | SK-MEL-5 melanoma 23.6% | UACC-62 melanoma 26.4% | LOX IMVI melanoma 27.4% | SK-MEL-28 melanoma 57.6%
active: HT29 colon 1.78%

CC12CCC3c4ccccc4CCC3(CO1)C2 (stereo not given)
inactive: HCT-15 colon 108% | HT29 colon 100% | SNB-75 CNS 89.7% | SNB-19 CNS 114% | U251 CNS 107% | PC-3 prostate 88% | SK-MEL-5 melanoma 102% | UACC-62 melanoma 105% | LOX IMVI melanoma 101% | SK-MEL-28 melanoma 99.9%

N=C(N)c1ccc(-c2ccc(-c3ccc(F)cc3)o2)o1
inactive: SNB-75 CNS 20% | SNB-19 CNS 26.7% | PC-3 prostate 19.3% | SK-MEL-5 melanoma 21.7% | UACC-62 melanoma 57.5% | SK-MEL-28 melanoma 65.1%
active: HCT-15 colon -0.304% | HT29 colon -20.3% | U251 CNS -11.7% | LOX IMVI melanoma -61.6%

Cc1nc2ncnc(Cl)c2[nH]1
inactive: HCT-15 colon 100% | HT29 colon 80.9% | SNB-75 CNS 89.1% | SNB-19 CNS 99.7% | U251 CNS 91.3% | PC-3 prostate 90.5% | SK-MEL-5 melanoma 104% | UACC-62 melanoma 100% | LOX IMVI melanoma 97.5% | SK-MEL-28 melanoma 115%

COc1cc(-n2cc(-c3cc(O)c(C/C=C(\C)CCC=C(C)C)c(O)c3)nn2)cc2c1O[C@]1(C)CC[C@@H](O)C(C)(C)[C@H]1C2
active: HCT-15 colon -12.2% | HT29 colon -34.6% | SNB-75 CNS 7.34% | U251 CNS 4.31% | SK-MEL-5 melanoma -61.4% | UACC-62 melanoma -30.2% | LOX IMVI melanoma -79.9%
inactive: SNB-19 CNS 32.5% | PC-3 prostate 16.2% | SK-MEL-28 melanoma 35.7%
